Assay results as given in PubChem BioAssay.
Where a SMILES comes first, the peptide text is derived from it. Bridges are numbered along the chain shown (N, C = ends). [ ]: non-standard residue; d: D form. The star is where a group is joined. ξ: configuration not given here. ξDab(CH2SO3H) = NC(CCNCS(=O)(=O)O)C(=O)O; Octanoyl(6-Me) = CCC(C)CCCCC(=O)*; Dab = NCC[CH](N)C(=O)O

The compounds below were run against 6-phosphogluconate dehydrogenase, decarboxylating (Homo sapiens) (UniProt P52209) (assay: 6PGD enzyme inhibitors, primary screen, biochemical, human, recombinant enzyme, NADPH absorbance (AID 1159550)). Details: recombinant 6PGD, NADPH absorbance 341 nm; at 10 µM; hits give high values;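 active = at least 20% inhibition of 6-phosphogluconate dehydrogenase activity; inactive = the rest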.
6-phosphogluconate dehydrogenase, decarboxylating (Homo sapiens), sequence (P52209 whole entry, looked up): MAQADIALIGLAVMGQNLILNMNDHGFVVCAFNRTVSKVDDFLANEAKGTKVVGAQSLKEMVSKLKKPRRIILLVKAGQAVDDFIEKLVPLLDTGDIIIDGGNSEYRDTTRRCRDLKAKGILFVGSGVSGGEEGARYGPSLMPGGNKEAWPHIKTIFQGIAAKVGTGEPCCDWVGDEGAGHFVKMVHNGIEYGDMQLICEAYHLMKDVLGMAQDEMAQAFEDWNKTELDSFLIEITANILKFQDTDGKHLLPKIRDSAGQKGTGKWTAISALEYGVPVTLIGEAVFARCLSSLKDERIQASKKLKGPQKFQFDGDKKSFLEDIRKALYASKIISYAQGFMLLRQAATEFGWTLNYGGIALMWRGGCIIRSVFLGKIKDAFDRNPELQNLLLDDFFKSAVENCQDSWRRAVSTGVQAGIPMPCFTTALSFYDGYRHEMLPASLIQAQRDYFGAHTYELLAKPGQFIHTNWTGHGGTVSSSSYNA

inhibition, inactive:
Oc1ccc2c(c1)OC[C@]1(O)Cc3cc(O)c(O)cc3C21 (some centres undefined) 9.03%
CCC(C)CCCCC(=O)NC(CCNCS(=O)(=O)O)C(=O)NC(C(=O)NC(CCNCS(=O)(=O)O)C(=O)NC1CCNC(=O)C(C(C)O)NC(=O)C(CCNCS(=O)(=O)O)NC(=O)C(CCNCS(=O)(=O)O)NC(=O)C(CC(C)C)NC(=O)C(CC(C)C)NC(=O)C(CCNCS(=O)(=O)O)NC1=O)C(C)O (centres undefined) ({Octanoyl(6-Me)}-[ξDab(CH2SO3H)]T[ξDab(CH2SO3H)][Dab][ξDab(CH2SO3H)]LL[ξDab(CH2SO3H)][ξDab(CH2SO3H)]T; lactam 4-C; configuration not given here) 17.5%
O=C/C=C/c1ccc(O)cc1 1.58%
COC(=O)[C@H](O)[C@H]1C(C)(C)C(=O)[C@@H]2C[C@]3(O)[C@@H]4CC(=O)O[C@@H](c5ccoc5)[C@]4(C)CC[C@@H]3[C@@]1(C)C2=O 1.04%
COc1ccc2c(=O)ccoc2c1 -1.53%
CC[C@@H](/C=C/[C@@H](C)[C@H]1CC[C@H]2[C@@H]3CC=C4C[C@@H](O)CC[C@]4(C)[C@H]3CC[C@]12C)C(C)C 15.3%
COC(=O)c1c(Cl)c(Cl)c(C(=O)OC)c(Cl)c1Cl -11.1%
CC(=O)Oc1ccc2c(c1)CC[C@@H]1[C@@H]2CC[C@]2(C)C(=O)CC[C@@H]12 -18%
CC(=O)O[C@H]1CC[C@]2(C)C3=CC(=O)[C@@]4(C)C(C[C@@H]5OC6(OCC(C)CC6Br)C(C)[C@@H]54)C3CC[C@H]2C1 (some centres undefined) 6.67%
Nc1nc2c(ncn2[C@H]2C[C@H](O)[C@@H](CO)O2)c(=O)[nH]1 -9.26%
CC(=O)OC1CC[C@@]2(C)C(CC[C@]3(C)C2CCC2C4CC(C)(C)CCC4(C(=O)O)CC[C@]23C)C1(C)C (some centres undefined) 5.8%
CC1=CCCC(C)=CCC(C)(C)C=CC1 -0.753%
CC(C)CCC[C@@H](C)[C@H]1CC[C@H]2[C@@H]3CC[C@H]4CCCC[C@]4(C)[C@H]3CC[C@]12C 11.6%
CC1(C)C=Cc2c(cc3occ(-c4ccc5c(c4)OCO5)c(=O)c3c2O)O1 -4.68%
COc1ccc(-c2cc(=O)c3c(O)cc(O[C@H]4O[C@H](CO[C@@H]5O[C@@H](C)[C@H](O)[C@@H](O)[C@H]5O)[C@@H](O)[C@H](O)[C@H]4O)cc3o2)cc1 17.5%
CC(=O)OCC(=O)[C@@]1(O)CC[C@H]2[C@@H]3CC[C@@H]4C[C@H](OC(C)=O)CC[C@]4(C)[C@H]3C(=O)C[C@@]21C 4.42%
CC1(C)CCC2(C(=O)O)C(O)CC3(C)C(=CCC4C5(C)CCC(O)C(C)(C)C5CCC43C)C2C1 (centres undefined) -10.1%
O=c1c(O)cccc2c([C@H]3Oc4cc(O)cc(O)c4C[C@H]3O)cc(O)c(O)c12 3.21%
COC(=O)C[C@H]1C(C)(C)C(=O)[C@@H]2CC3=C4CC(OC)O[C@@H](c5ccoc5)[C@]4(C)CCC3[C@@]1(C)C2=O (some centres undefined) -2.67%
COc1c(-c2ccccc2)oc2c(OC)cccc2c1=O -9.55%
O=C(Oc1cc([C@H]2Oc3cc(O)cc(O)c3C[C@H]2O)cc2c([C@H]3Oc4cc(O)cc(O)c4C[C@H]3O)cc(O)c(OC(=O)c3cc(O)c(O)c(O)c3)c2c1=O)c1cc(O)c(O)c(O)c1 -0.352%
C=CC(C)(O)CCC=C(C)C (centres undefined) -3.42%
Oc1cc(O)c2c(c1)O[C@H](c1cc(O)c(O)c(O)c1)[C@H](O)[C@H]2c1c(O)cc(O)c2c1O[C@H](c1cc(O)c(O)c(O)c1)[C@H](O)[C@H]2c1c(O)cc(O)c2c1O[C@H](c1cc(O)c(O)c(O)c1)[C@H](O)C2 11.5%
CCCCCCCCCCCCC(C(=O)O)C(C)C(=O)O (centres undefined) -10.3%
C1CCN2CC3CC(CN4CCCCC34)C2C1 (centres undefined) 12.3%
C=CCCCCCCCCCCC[C@@H](O)C[C@@H](O)CO -7.76%
COc1ccc(-c2coc3c(OC)c(OC)cc(OC)c3c2=O)cc1 4.09%
CC(=O)OC1CC[C@@]2(C)C(CC[C@H]3[C@@H]4CC=C(C(C)=O)[C@@]4(C)C(=O)C[C@@H]32)C1 (some centres undefined) 4.79%
CC1(C)C(=O)C=C[C@]2(C)C3CC[C@@]4(C)[C@H](c5ccoc5)OC(=O)[C@H]5O[C@]54[C@]3(C)C(=O)C[C@@H]12 (some centres undefined) 1.03%
COC(=O)C[C@H]1C(C)(C)C(=O)[C@@H]2CC3=C4CC(=O)O[C@@H](c5ccoc5)[C@]4(C)CC[C@@H]3C1(C)C2=O -2.15%
COC(=O)C[C@H]1C(C)(C)C2(Cl)O[C@@]34CC2C(=O)[C@]1(C)C3CC[C@]1(C)C4=CC(=O)O[C@H]1c1ccoc1 (some centres undefined) 6.04%
COc1c(C(=O)O)ccc2c1CCC(C)(C)O2 17.1%
CC(=O)OCC(=O)[C@@]1(O)CC[C@H]2[C@@H]3CC[C@@H]4C[C@H](O)CC[C@]4(C)[C@H]3C(=O)C[C@@]21C -7.21%
COC(=O)C[C@H]1C(C)(C)C(OC(C)=O)[C@]2(O)C=C3C4CC(=O)O[C@@H](c5ccoc5)[C@]4(C)CCC3[C@@]1(C)C2=O (some centres undefined) -4.04%
C[C@H](C[C@@H](O)[C@@H]1OC1(C)C)[C@@H]1CC[C@]2(C)C3=CC[C@H]4C(C)(C)C(=O)CC[C@]4(C)[C@H]3CC[C@@]12C -0.309%
CC1(C)S[C@H]2[C@@H](NC(=O)[C@H](NC(=O)N3CCNC3=O)c3ccccc3)C(=O)N2[C@@H]1C(=O)O 10.5%
C=C1CCC(=O)C(C)CCC2C1CC2(C)C (centres undefined) 14.7%
COC(=O)C1OC(=O)C2OC23C1(C)CCC1C2(C)CCC(=O)C(C)(C)C2CC(OC(C)=O)C13C (centres undefined) -6.02%
Cc1occc(=O)c1/C=C/O 0.162%
